# In PubChem BioAssay:
# Inconclusive results are not listed. The source made the active and inactive calls. Unless noted, no cut-off is given here; in the data, nearly all actives have AC50 up to about 26 µM.
# Experiments:
# [1] = growth inhibition of DIPG glioma cells, dose response, cell-based, SU-DIPG-XVII, MIPE5.0, CellTiter-Glo, qHTS (AID 1347060); details: SU-DIPG-XVII viability, CellTiter-Glo ATP luminescence;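 for AC50: cells exposed to compound for 48 hours before viability readout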
# [2] = growth inhibition of DIPG glioma cells, dose response, cell-based, SU-DIPG-XIII, MIPE5.0, CellTiter-Glo, qHTS (AID 1347064; cut-off not given, nearly all actives have AC50 up to about 23 µM;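 for AC50: cells exposed to compound for 48 hours before the viability read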); details: SU-DIPG-XIII viability, CellTiter-Glo ATP luminescence
# [3] = viability loss in pontine glioma line – cell-based, SU-DIPG-XXV, MIPE5.0, CellTiter-Glo, qHTS, dose response (AID 1347065); details: CellTiter-Glo ATP luminescence;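 note: cells exposed to compound for 48 hours before ATP readout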
# [4] = JHH-DIPG-1 glioma cell viability, MIPE5.0 library, CellTiter-Glo luminescence, qHTS (AID 1347067); details: JHH-DIPG-1 glioma viability, CellTiter-Glo ATP luminescence;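 note: cells exposed to compound for 48 hours before readout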
# [5] = SU-DIPG-XXV glioma cell viability, MIPE5.0 library, qHTS (AID 1347068; cut-off not given, nearly all actives have IC50 up to about 30 µM;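 for IC50: cells exposed to compound for 48 hours before viability readout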)
# [6] = LFS_MB_P medulloblastoma growth inhibition, cell-based, chromothripsis tumors, cisplatin or BGB combos (AID 1671449; in the data active = inhibition above about 80%;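 note: cells exposed for 96 hours; 0% = vehicle DMSO and 100% = killing by high DMSO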); details: LFS_MB_P medulloblastoma cells
# [7] = HDN33 neuroblastoma growth inhibition, cell-based, chromothripsis tumors, cisplatin or BGB combos (AID 1671450; in the data active = inhibition above about 80%;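 note: cells exposed to compound for four days; 0% = vehicle DMSO and 100% = cell killing by high DMSO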); details: HDN33 neuroblastoma cells, stronger effect = higher value
# [8] = ICB984 medulloblastoma cell growth inhibition, synergistic combos for chromothripsis tumors, cisplatin or BGB combos (AID 1671451; call rule not given here;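 note: cells exposed for 96 hours before readout; 0% = vehicle DMSO and 100% = killing by high DMSO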); details: ICB984 medulloblastoma cells, drug combinations, stronger effect = higher value
# [9] = LFS_MB_1R medulloblastoma cell growth inhibition, synergistic combos for chromothripsis tumors, cisplatin or BGB combos (AID 1671452; in the data active = inhibition above about 80%;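 note: cells exposed for 96 hours before readout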); details: LFS_MB_1R medulloblastoma cells, stronger effect = higher value
# [10] = HTB85 osteosarcoma cell growth inhibition, synergistic combos for chromothripsis tumors, BGB or cisplatin IC20 combos (AID 1671453; in the data active = inhibition above about 80%;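 note: cells exposed for 96 hours before readout; 0% = vehicle DMSO and 100% = high DMSO killing control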); details: HTB85 osteosarcoma cells, drug combinations, stronger effect = higher value
# [11] = CRL2098 osteosarcoma cell growth inhibition, synergistic combos for chromothripsis tumors, BGB or cisplatin IC20 combos (AID 1671454; in the data active = inhibition above about 80%;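 note: cells exposed for 96 h before readout; 0% = vehicle DMSO and 100% = killing by high DMSO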); details: CRL2098 osteosarcoma cells, drug combinations, stronger effect = higher value
# [12] = HD-MB03 medulloblastoma cell growth inhibition, synergistic combos for chromothripsis tumors, BGB or cisplatin IC20 combos (AID 1671455; in the data active = inhibition above about 83%;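 note: 0% = vehicle DMSO and 100% = high DMSO as cytotoxic control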); details: HD-MB03 medulloblastoma cells, stronger effect = higher value
# [13] = UWB1.289 ovarian carcinoma cell growth inhibition, synergistic combos for chromothripsis tumors, BGB or cisplatin combos (AID 1671456; in the data active = inhibition above about 80%;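 note: cells exposed to compound for four days; 0% = vehicle DMSO and 100% = killing by high DMSO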); details: UWB1.289 ovarian carcinoma cells, stronger effect = higher value
# [14] = MDA-MB-436 breast carcinoma cell growth inhibition, synergistic combos for chromothripsis tumors, BGB or cisplatin combos (AID 1671458; call rule not given here;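 note: cells exposed for 96 hours; 0% = vehicle DMSO and 100% = killing by high DMSO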); details: MDA-MB-436 breast carcinoma growth inhibition, drug combinations, stronger effect = higher value
# [15] = growth inhibition of BT084 medulloblastoma cells, cell-based, ICGC_MB145, cisplatin and BGB IC40 combos (AID 1671461; in the data active = inhibition above about 80%;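 note: cells exposed to drugs for 96 hours; 0% = vehicle DMSO and 100% = high DMSO full killing control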); details: drug combinations, stronger effect = higher value
# [16] = growth inhibition of RCMB18 medulloblastoma cells, cell-based, cisplatin and BGB IC40 combos (AID 1671462; in the data active = inhibition above about 80%;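 note: cells exposed to compound for four days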); details: stronger effect = higher value
# [17] = growth inhibition of CRL1545 osteosarcoma cells, cell-based, cisplatin and BGB IC20 combos (AID 1671464; in the data active = inhibition above about 80%;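 note: cells exposed to compound for 96 hours before readout; 0% = vehicle DMSO and 100% = high DMSO killing control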); details: stronger effect = higher value
# [18] = sensitizers of A549 cells to miR-34 induction, primary screen, imaging, A549 dox-inducible miR-34, nuclei and caspase counts (AID 1347080;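 active = compounds whose cell count with miR-34 switched on is under 0.7 times the count with it off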); details: A549 miR-34 inducible, Hoechst nuclei count, 48 h
# [19] = survival rescue of mitochondrial mutant cells in low glucose, primary screen, MELAS cybrids, Rieske KO mouse fibroblasts, CellTiter-Glo (AID 1508586;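 active = mean z-score across replicates of 1.96 or higher in either the MELAS or the Rieske mutant cell line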;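 note: z relative to plate mean and SD of compound and empty wells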)
# [20] = measured here: combination with BGB IC40, at 0.05 µM
# [21] = measured here: with BGB IC20 combination, at 0.5 µM
# [22] = measured here: with cisplatin IC20 combination, at 0.5 µM
# [23] = measured here: combination with cisplatin, at 0.5 µM
# [24] = stronger effect = lower value, cell number ratio, induced over uninduced
# [25] = measured here: relative caspase fold change +Dox/-Dox
# [26] = measured here: total cells with miR-34 induction, stronger effect = lower value
# [27] = measured here: total cells without miR-34 induction
# [28] = MELAS cybrid survival, CellTiter-Glo 48 h, stronger effect = higher value
# [29] = Rieske KO mouse fibroblast survival, CellTiter-Glo 72 h
smiles,measurement,setting,value
NC1CCC(N[C@@H]2C[C@H]2c2ccccc2)CC1 (stereo partly specified),outcome,[1],inactive
same,outcome,[2],inactive
same,outcome,[3],inactive
same,outcome,[4],inactive
same,outcome,[5],inactive
same,inhibition,"[6]; at 0.5 µM, stronger effect = higher value",20.5% (inactive)
same,inhibition,"[6]; measured here: combination with BGB IC20, at 0.005 µM",-7.63%
same,inhibition,"[6]; measured here: combination with BGB IC40, at 0.005 µM",-36.6%
same,inhibition,[6]; [20],-4.73%
same,inhibition,"[6]; measured here: combination with cisplatin, at 0.5 µM, stronger effect = higher value",61.5%
same,inhibition,"[6]; measured here: combination with cisplatin, at 5 µM, stronger effect = higher value",-33.8%
same,inhibition,"[7]; BGB combo, at 5 µM",-29.3%
same,inhibition,[7]; at 0.5 µM,-3.39% (inactive)
same,inhibition,"[7]; cisplatin combo, at 5 µM",-5%
same,inhibition,[7]; [21],-15.4%
same,inhibition,[7]; [22],-4.58%
same,inhibition,"[7]; single agent, at 5 µM",-15%
same,inhibition,"[8]; BGB IC20 combo, at 0.005 µM",1.45%
same,inhibition,"[8]; BGB IC40 combo, at 0.005 µM",-40%
same,inhibition,"[8]; BGB IC40 combo, at 0.05 µM",-44.5%
same,inhibition,[8]; at 0.5 µM,-31.6% (inactive)
same,inhibition,"[8]; cisplatin combo, at 0.05 µM",-50.3%
same,inhibition,"[8]; cisplatin combo, at 0.5 µM",-54.9%
same,inhibition,"[8]; cisplatin combo, at 5 µM",-29.9%
same,inhibition,"[8]; measured here: 5 uM single agent, at 5 µM",-0.182%
same,inhibition,[9]; at 0.5 µM,-25.6% (inactive)
same,inhibition,[9]; [20],-43.6%
same,inhibition,[9]; [23],-41.7%
same,inhibition,"[9]; measured here: combination with cisplatin, at 5 µM",-14.7%
same,inhibition,[10]; at 0.5 µM,0.26% (inactive)
same,inhibition,"[10]; measured here: with BGB IC20, at 0.5 µM",13%
same,inhibition,"[10]; measured here: with BGB IC20, at 5 µM",4.36%
same,inhibition,"[10]; measured here: with cisplatin IC20, at 0.5 µM",-8.09%
same,inhibition,"[10]; measured here: with cisplatin IC20, at 5 µM",0.769%
same,inhibition,"[10]; single agent, at 5 µM",26.6%
same,inhibition,[11]; at 0.5 µM,-30% (inactive)
same,inhibition,"[11]; measured here: combination with BGB at IC20, at 0.5 µM",8.8%
same,inhibition,"[11]; measured here: combination with cisplatin at IC20, at 0.5 µM",-54.3%
same,inhibition,[12]; at 0.5 µM,-7.1% (inactive)
same,inhibition,"[12]; measured here: combo with BGB at IC20, at 0.5 µM",-21.2%
same,inhibition,"[12]; measured here: combo with cisplatin at IC20, at 0.5 µM",17.1%
same,inhibition,[13]; at 0.5 µM,-1.76% (inactive)
same,inhibition,"[13]; measured here: inhibition with BGB combination, at 0.05 µM",-8.52%
same,inhibition,"[13]; measured here: inhibition with cisplatin combination, at 0.05 µM",-20.9%
same,inhibition,[14]; at 0.5 µM,-9.19% (inactive)
same,inhibition,"[14]; measured here: BGB combination, at 0.5 µM",-1.28%
same,inhibition,"[14]; measured here: BGB combination, at 5 µM",-16.2%
same,inhibition,"[14]; measured here: cisplatin combination, at 0.5 µM",-20.5%
same,inhibition,"[14]; measured here: cisplatin combination, at 5 µM",-12.9%
same,inhibition,[15]; at 0.5 µM,-8.52% (inactive)
same,inhibition,"[15]; cisplatin combination, at 0.5 µM",-9.89%
same,inhibition,"[15]; cisplatin combination, at 5 µM",-5.53%
same,inhibition,"[15]; measured here: BGB IC40 combination 0.05 uM, at 0.05 µM",65.9%
same,inhibition,"[15]; single agent, at 5 µM",3.43%
same,inhibition,[16]; at 0.5 µM,-11.5% (inactive)
same,inhibition,"[16]; cisplatin combo, at 5 µM",-6.41%
same,inhibition,"[16]; measured here: BGB IC40 combination, at 0.05 µM",-13.6%
same,inhibition,[16]; [23],-9.08%
same,inhibition,"[16]; single agent, at 5 µM",-32.3%
same,inhibition,[17]; at 0.5 µM,-40.7% (inactive)
same,inhibition,[17]; [21],-47.5%
same,inhibition,[17]; [22],-37.3%
same,inhibition,"[17]; single agent, at 0.05 µM",-32.5%
same,inhibition,"[17]; single agent, at 5 µM",-26.5%
COc1cccc(-c2cc(F)ccc2C2Cc3nc(N)nc(C)c3C(=O)N2)n1 (stereo unspecified),AC50,[1],29.5 nM (active)
same,AC50,[2],41.7 nM (active)
same,AC50,[3],29.5 nM (active)
same,AC50,[4],37.2 nM (active)
same,IC50,[5],74.2 nM (active)
same,fold change,[18]; [24],0.968 (inactive)
same,fold change,[18]; [25],0.335
same,cell count,[18]; [26],2200
same,cell count,[18]; [27],2270
same,z-score,[19]; [28],2.51 (active)
same,z-score,[19]; [29],-1.33
C=CC(=O)Nc1ccc2ncnc(Nc3cccc(Br)c3)c2c1,AC50,[1],10500 nM (active)
same,AC50,[2],18600 nM (active)
same,AC50,[3],9340 nM (active)
same,AC50,[4],13200 nM (active)
same,IC50,[5],4680 nM (active)
same,fold change,[18]; [24],0.91 (inactive)
same,fold change,[18]; [25],0.865
same,cell count,[18]; [26],3490
same,cell count,[18]; [27],3830
same,z-score,[19]; [28],-0.254 (inactive)
same,z-score,[19]; [29],-0.0488
